# Of roughly 8,800 targets only a part is listed; those with a hit were picked by preference. About 0.5% of all pairs of compound and target were hits.
# Compound: C1=CC=C(C=C1)[C@H](COC2=CC3=C(C=C2)NC(=O)N3)NC(=O)C4=CC=CN(C4=O)CC5=CC(=C(C=C5)F)F
# Assay: log2 fold change, soluble protein after heating vs DMSO (PISA); higher = thermal stabilisation; K562 lysate, 10 uM; active = over 0.2 and 3.5 SD of the protein, either way, in both replicates (recomputed)
# How it was run: (§1)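 K562 pellets were dounce-homogenised in PBS pH 7.4 with 1 mM MgCl2, and the crude extract at 1 mg/mL protein was treated with 10 μM compound for 30 min. Aliquots were heated for 3 min across 48°C-58°C, pooled, and brought to 0.5% NP-40 at 4°C; soluble protein was the supernatant after 21,000xg for 90 min. Soluble protein was quantified by TMTpro 16plex LC-MS/MS with channel sums equalised, and reported as log2 fold change in thermal stability against DMSO controls, with values from duplicates.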
# Sequence of UniProt P10646 (P10646 whole entry, looked up): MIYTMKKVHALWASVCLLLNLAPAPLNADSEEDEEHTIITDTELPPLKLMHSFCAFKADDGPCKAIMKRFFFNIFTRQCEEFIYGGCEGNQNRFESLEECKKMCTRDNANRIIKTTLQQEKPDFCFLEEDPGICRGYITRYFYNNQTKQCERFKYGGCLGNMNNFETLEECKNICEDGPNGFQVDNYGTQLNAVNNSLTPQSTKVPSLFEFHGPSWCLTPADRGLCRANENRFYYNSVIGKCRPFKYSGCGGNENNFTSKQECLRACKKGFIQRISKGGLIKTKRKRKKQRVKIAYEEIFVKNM
# Sequence of UniProt Q53S58 (Q53S58 whole entry, looked up): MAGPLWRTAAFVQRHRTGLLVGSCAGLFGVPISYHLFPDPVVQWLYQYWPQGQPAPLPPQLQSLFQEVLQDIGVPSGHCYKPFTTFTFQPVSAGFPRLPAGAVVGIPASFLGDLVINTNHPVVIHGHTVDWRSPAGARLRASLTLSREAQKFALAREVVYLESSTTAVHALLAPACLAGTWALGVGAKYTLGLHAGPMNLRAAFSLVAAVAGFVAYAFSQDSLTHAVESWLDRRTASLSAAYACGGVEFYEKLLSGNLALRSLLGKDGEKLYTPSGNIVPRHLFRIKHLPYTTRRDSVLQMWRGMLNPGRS
# Sequence of UniProt P04350 (P04350 whole entry, looked up): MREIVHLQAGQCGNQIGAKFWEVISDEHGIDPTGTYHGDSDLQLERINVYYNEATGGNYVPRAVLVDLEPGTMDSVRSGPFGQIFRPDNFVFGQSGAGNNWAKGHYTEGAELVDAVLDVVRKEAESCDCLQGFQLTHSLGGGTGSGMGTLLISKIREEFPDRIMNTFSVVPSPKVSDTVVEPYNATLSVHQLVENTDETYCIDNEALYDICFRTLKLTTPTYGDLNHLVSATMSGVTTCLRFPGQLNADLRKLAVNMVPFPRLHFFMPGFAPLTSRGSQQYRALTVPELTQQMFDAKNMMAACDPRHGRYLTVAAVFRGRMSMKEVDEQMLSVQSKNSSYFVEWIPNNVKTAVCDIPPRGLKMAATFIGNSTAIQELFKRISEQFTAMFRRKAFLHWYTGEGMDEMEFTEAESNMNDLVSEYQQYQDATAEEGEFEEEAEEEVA
# Sequence of UniProt Q04726 (Q04726 whole entry, looked up): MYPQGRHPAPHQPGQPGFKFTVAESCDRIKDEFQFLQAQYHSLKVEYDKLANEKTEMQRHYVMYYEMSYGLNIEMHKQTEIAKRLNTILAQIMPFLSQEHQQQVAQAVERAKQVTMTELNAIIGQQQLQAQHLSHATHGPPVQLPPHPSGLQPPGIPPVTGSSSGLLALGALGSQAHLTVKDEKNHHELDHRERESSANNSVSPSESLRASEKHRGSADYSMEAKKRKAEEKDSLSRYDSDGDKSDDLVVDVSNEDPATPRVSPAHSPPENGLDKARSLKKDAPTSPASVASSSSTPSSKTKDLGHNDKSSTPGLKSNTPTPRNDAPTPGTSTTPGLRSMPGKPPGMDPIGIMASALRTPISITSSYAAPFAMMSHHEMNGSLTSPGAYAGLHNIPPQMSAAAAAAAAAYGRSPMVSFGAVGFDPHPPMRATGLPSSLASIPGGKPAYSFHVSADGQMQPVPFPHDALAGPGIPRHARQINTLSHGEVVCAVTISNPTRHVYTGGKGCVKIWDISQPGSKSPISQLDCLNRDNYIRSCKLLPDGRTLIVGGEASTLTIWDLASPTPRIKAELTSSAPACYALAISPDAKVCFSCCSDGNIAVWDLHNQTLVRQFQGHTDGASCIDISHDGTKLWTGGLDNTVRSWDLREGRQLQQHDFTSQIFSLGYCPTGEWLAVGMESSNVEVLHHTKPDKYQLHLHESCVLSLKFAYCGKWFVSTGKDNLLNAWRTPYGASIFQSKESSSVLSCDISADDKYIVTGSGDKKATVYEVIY
# Sequence of UniProt P62328 (P62328 whole entry, looked up): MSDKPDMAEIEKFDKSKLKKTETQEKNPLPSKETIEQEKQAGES
# Sequence of UniProt Q6N022 (Q6N022 whole entry, looked up): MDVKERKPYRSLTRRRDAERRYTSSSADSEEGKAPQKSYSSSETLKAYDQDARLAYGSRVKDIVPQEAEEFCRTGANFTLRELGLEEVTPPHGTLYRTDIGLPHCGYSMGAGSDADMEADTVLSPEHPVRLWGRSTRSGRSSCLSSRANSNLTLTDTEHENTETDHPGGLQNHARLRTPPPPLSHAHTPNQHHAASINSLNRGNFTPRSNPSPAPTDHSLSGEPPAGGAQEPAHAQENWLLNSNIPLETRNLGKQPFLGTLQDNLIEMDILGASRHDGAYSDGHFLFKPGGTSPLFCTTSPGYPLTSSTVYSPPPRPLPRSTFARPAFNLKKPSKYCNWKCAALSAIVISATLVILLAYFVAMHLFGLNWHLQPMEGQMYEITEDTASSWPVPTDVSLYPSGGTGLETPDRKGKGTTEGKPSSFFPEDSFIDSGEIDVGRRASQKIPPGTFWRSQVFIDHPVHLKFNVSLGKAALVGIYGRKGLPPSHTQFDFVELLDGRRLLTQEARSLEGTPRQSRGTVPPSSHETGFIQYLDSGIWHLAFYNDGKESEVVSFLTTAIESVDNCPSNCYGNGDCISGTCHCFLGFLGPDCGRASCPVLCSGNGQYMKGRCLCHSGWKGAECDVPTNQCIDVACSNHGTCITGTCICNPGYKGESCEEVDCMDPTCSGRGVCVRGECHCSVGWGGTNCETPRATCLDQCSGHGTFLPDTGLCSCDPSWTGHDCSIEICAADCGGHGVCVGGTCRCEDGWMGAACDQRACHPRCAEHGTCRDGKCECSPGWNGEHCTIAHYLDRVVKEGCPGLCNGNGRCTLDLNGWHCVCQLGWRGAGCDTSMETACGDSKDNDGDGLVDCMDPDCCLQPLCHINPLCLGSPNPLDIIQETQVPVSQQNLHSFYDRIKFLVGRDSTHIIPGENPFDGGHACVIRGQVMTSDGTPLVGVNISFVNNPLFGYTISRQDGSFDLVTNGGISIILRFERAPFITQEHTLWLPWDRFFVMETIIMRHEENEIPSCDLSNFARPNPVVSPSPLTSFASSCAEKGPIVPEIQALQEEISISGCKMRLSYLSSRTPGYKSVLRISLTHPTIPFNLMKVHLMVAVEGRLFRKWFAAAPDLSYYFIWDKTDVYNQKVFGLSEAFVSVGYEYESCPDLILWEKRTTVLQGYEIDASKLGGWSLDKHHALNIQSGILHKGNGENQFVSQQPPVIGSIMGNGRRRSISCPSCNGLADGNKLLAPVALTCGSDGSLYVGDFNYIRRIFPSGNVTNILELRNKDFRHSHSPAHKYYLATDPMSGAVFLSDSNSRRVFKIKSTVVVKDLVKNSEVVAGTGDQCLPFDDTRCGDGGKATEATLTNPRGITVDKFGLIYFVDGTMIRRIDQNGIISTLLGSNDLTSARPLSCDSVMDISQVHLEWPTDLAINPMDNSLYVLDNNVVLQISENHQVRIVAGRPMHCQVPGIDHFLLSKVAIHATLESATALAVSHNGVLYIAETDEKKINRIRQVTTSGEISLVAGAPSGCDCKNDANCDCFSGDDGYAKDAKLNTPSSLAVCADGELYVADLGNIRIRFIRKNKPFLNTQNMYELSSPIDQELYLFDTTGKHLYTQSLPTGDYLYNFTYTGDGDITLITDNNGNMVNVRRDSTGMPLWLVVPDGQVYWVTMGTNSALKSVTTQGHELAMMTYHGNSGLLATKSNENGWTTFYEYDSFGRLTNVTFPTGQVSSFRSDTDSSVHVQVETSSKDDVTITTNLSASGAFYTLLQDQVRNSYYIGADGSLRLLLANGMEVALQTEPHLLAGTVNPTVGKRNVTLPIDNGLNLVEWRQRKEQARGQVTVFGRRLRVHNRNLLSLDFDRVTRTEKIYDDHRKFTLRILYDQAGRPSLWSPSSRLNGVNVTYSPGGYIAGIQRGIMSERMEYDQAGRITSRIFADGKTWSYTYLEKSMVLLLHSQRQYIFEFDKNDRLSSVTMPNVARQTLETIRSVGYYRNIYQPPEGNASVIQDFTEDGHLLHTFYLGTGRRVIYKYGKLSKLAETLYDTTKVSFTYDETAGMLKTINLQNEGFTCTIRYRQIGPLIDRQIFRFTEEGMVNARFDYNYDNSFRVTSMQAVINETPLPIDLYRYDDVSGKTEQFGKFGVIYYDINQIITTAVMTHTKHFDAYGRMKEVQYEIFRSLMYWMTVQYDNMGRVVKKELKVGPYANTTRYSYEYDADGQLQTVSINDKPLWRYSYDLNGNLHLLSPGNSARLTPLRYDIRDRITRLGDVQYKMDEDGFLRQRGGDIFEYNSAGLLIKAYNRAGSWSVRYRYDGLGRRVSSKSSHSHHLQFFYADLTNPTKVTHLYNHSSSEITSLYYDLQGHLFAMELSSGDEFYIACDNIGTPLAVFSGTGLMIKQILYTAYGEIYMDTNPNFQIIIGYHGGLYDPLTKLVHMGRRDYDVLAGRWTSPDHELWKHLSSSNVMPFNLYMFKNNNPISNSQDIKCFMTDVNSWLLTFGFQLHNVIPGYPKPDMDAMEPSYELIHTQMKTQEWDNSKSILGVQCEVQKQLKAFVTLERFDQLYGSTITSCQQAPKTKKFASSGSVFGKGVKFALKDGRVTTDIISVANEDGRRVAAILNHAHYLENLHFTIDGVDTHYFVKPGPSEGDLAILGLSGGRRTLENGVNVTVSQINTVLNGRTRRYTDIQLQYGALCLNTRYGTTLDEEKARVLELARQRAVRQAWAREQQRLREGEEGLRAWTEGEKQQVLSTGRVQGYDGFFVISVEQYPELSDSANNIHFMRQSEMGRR
# Sequence of UniProt O43399 (O43399 whole entry, looked up): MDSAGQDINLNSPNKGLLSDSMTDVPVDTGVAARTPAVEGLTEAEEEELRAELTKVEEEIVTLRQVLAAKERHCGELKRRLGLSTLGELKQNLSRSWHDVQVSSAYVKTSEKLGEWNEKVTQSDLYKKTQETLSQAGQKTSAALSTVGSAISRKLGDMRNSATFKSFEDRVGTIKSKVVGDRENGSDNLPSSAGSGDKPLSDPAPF
row,Target,log2 fold change
1,TMEM177 (UniProt Q53S58),0.002 (inactive)
2,TASP1 (UniProt Q9H6P5),0.027 (inactive)
3,TNIK isoform 5 (UniProt Q9UKE5),0.008 (inactive)
4,TMSB4X (UniProt P62328),-0.935 (active)
5,TNFAIP3 (UniProt P21580),0.052 (inactive)
6,TCF20 (UniProt Q9UGU0),0.022 (inactive)
7,TLE3 isoform 5 (UniProt Q04726),-0.061 (inactive)
8,TUBB6 (UniProt K7ES63),-0.115 (inactive)
9,TRPM4 (UniProt Q8TD43),-0.074 (inactive)
10,TFPT (UniProt P0C1Z6),-0.176 (inactive)
11,TPD52L2 isoform 3 (UniProt O43399),-0.058 (inactive)
12,TFPI (UniProt P10646),0.053 (inactive)
13,TMEM161B (UniProt Q8NDZ6),-0.07 (inactive)
14,TENM4 (UniProt Q6N022),-0.057 (inactive)
15,TUBA4A (UniProt C9JQ00),-0.111 (inactive)
16,TM2D3 (UniProt Q9BRN9),0.023 (inactive)
17,TUBB4A (UniProt P04350),0.015 (inactive)

# Compound: CC1=C(SC2=C1C(=N[C@H](C3=NN=C(N32)C)CC(=O)N)C4=CC=C(C=C4)Cl)C
# Assay: as above
# How it was run: as §1
row,Target,log2 fold change
1,TMEM177 (UniProt Q53S58),-0.009 (inactive)
2,TASP1 (UniProt Q9H6P5),0.205 (inactive)
3,TNIK isoform 5 (UniProt Q9UKE5),-0.009 (inactive)
4,TMSB4X (UniProt P62328),0.434 (inactive)
5,TNFAIP3 (UniProt P21580),0.05 (inactive)
6,TCF20 (UniProt Q9UGU0),-0.063 (inactive)
7,TLE3 isoform 5 (UniProt Q04726),-0.454 (active)
8,TUBB6 (UniProt K7ES63),0.02 (inactive)
9,TRPM4 (UniProt Q8TD43),0.114 (inactive)
10,TFPT (UniProt P0C1Z6),-0.078 (inactive)
11,TPD52L2 isoform 3 (UniProt O43399),0.135 (inactive)
12,TFPI (UniProt P10646),-0.116 (inactive)
13,TMEM161B (UniProt Q8NDZ6),-0.052 (inactive)
14,TENM4 (UniProt Q6N022),0.174 (inactive)
15,TUBA4A (UniProt C9JQ00),-0.225 (inactive)
16,TM2D3 (UniProt Q9BRN9),-0.003 (inactive)
17,TUBB4A (UniProt P04350),-0.03 (inactive)
